We go through 30 compounds from ChEMBL document CHEMBL1157539, “Thousands of chemical starting points for antimalarial lead identification” (Nature, 2010).

Format in all cases: functional
Assay [1] deals with Plasmodium falciparum. Description: GSK_TCMDC: Inhibition of Plasmodium falciparum 3D7 in whole red blood cells, using parasite LDH activity as an index of growth. Test compounds present at 2uM.
For assay [2], the system named is Plasmodium falciparum. The experiment in a line: GSK_TCMDC: Inhibition of Plasmodium falciparum Dd2 in whole red blood cells, using parasite LDH activity as an index of growth. Test compounds present at 2uM.
The subject of a further assay is HepG2. Description: GSK_TCMDC: Percent inhibition of human HepG2 cell line. Test compounds present at 10uM.

As to `CCN1CCc2c1cc(C(=O)N[C@@H](Cc1ccccc1)[C@H](O)CNC(C)(C)c1cccc(C(F)(F)F)c1)cc2N1CCCCS1(=O)=O`, the Inhibition (in general, the drop in the measured response relative to a control, in per cent) was determined as 100% in the assay on Plasmodium falciparum [1], 99% with Plasmodium falciparum [2] and 6% in the assay on HepG2.
As to `COCCNCc1cccc(-c2ccc3c(Nc4ccc(Oc5ccccc5)cc4)ccnc3c2)c1`, the Inhibition came to 100% in the assay on Plasmodium falciparum [1], 99% in the assay with Plasmodium falciparum [2] and 25% in the assay with HepG2.
For `NC1=NC(c2ccccc2)(c2ccccc2)C(=O)N1CCOc1ccccc1`, the values for the Inhibition in the assay on Plasmodium falciparum [1], in the assay with Plasmodium falciparum [2] and in the assay on HepG2 were 90%, 57% and 42%, respectively.
On to `CCC(C)(CC)C(=O)n1ncc2c3c(N)nc(N)nc3ccc21`, for which the Inhibition in the assay with Plasmodium falciparum [1] was 94%; with Plasmodium falciparum [2], 6%; with HepG2, 73%.
As to `COc1c(C2=CCN(CCCCNC(=O)c3ccc(-c4ccc(C#N)cc4)cc3)CC2)ccc2c1CCCC2`, the values for the Inhibition with Plasmodium falciparum [1], with Plasmodium falciparum [2] and in the assay on HepG2 were 94%, 82% and 44%, respectively.
With `COc1ccc(-c2ccc([N+](=O)[O-])cc2C(=O)NCC(C)Oc2ccc(C(F)(F)F)cc2)cc1` (stereo not given), the Inhibition in the assay on Plasmodium falciparum [1] stood at 100%; in the assay on Plasmodium falciparum [2] it was 81%; in the assay on HepG2 it was 6%.
The corresponding values for `O=C(Nc1cccc(C(F)(F)F)c1)NC1CCN(c2ccnc3cc(Cl)ccc23)C1.O=C(O)C(F)(F)F` (stereo not given) are 100%, 89% and 18%.
For `COc1ccc2c(NN=Cc3ccccc3F)ccnc2c1`, the Inhibition was found to be 98% in the assay on Plasmodium falciparum [1], 99% in the assay on Plasmodium falciparum [2] and 15% in the assay on HepG2.
In the case of `Cc1cccc2nc(-c3cccc(-c4ccc(NC(=O)NC5CC5c5ccccc5)cc4)c3)[nH]c12` (stereo not given), the Inhibition with Plasmodium falciparum [1] is 98%; in the assay with Plasmodium falciparum [2], 49%; in the assay with HepG2 it was 25%.
In the case of `CCOc1cc(C)ccc1C1CCN(CCCCNC(=O)c2cnc(-c3ccc(C(F)(F)F)cc3)[nH]2)CC1`, the Inhibition stood at 95% with Plasmodium falciparum [1], 97% in the assay on Plasmodium falciparum [2] and 16% with HepG2.
With `Clc1ccc(Nc2nc3nonc3nc2Nc2ccc(Cl)c(Cl)c2)cc1`, the Inhibition with Plasmodium falciparum [1] was found to be 99%; in the assay on Plasmodium falciparum [2] it was 92%; in the assay on HepG2 it was 75%.
For `CCN(CC)CCCNC(=O)/C(=C/C=C/c1cc2cc(Cl)c(Cl)cc2[nH]1)OC.Cl`, the results for the Inhibition in the assay with Plasmodium falciparum [1], with Plasmodium falciparum [2] and in the assay with HepG2 were 84%, 21% and 38%, respectively.
`CCOc1ccc(NC(=O)c2cn3nc(-c4ccc(OCC)cc4)cc3nc2C2CCNCC2)cc1.Cl`: the Inhibition in the assay with Plasmodium falciparum [1] was determined as 100%; with Plasmodium falciparum [2], 39%; with HepG2, 36%.
Taken in the same sequence, the figures for `Cc1ccc(-c2cc(C(=O)Nc3ccc(S(=O)(=O)N4CCOCC4)cc3)[nH]n2)c(O)c1C` were 91%, 45% and 18%.
In the case of `Br.c1cc(C2=NC3CCCCC3N2)ccc1OCCCOc1ccc(C2=NC3CCCCC3N2)cc1` (stereo not given), the Inhibition is on record as 99% with Plasmodium falciparum [1], 64% in the assay on Plasmodium falciparum [2] and 0% in the assay with HepG2.
Consider `O=C(CCc1c[nH]cn1)Nc1cccc(-c2ccc(-c3nc4ccccc4[nH]3)s2)c1`, for which the Inhibition is listed as 92% in the assay with Plasmodium falciparum [1], 37% in the assay with Plasmodium falciparum [2] and 11% in the assay with HepG2.
Taken in the same sequence, the figures for `CCCCCCc1ncc(-c2cc3cc(O)c(-c4ccccc4)cc3oc2=O)s1` were 90%, 63% and 4%.
For `COc1ccc(C(=O)Nc2ccc3oc(-c4ccc(C(F)(F)F)cc4)cc3c2)cc1CCCN(C)C`, the results for the Inhibition in the assay with Plasmodium falciparum [1], with Plasmodium falciparum [2] and with HepG2 were 98%, 27% and 98%, respectively.
For the compound `Br.COc1cc(CCCON2C(=N)N=C(N)NC2(C)C)cc(OC)c1OC`, the Inhibition is listed as 98% in the assay on Plasmodium falciparum [1], 94% in the assay on Plasmodium falciparum [2] and 68% in the assay with HepG2.
Turning to `Cl.O=C(O)CNCC(O)c1ccccc1` (stereo not given), the Inhibition with Plasmodium falciparum [1] worked out at 96%; in the assay with Plasmodium falciparum [2], 0%; in the assay with HepG2, 7%.
Consider `CCN(CC)CCCC(C)N=c1cc(C=Cc2ccc([N+](=O)[O-])cc2)[nH]c2ccc(OC)cc12` (stereo not given), for which the Inhibition with Plasmodium falciparum [1] worked out at 100%; in the assay on Plasmodium falciparum [2], 100%; with HepG2, 37%.
Regarding `Cc1cccc(C)c1CNc1ccnc2ccccc12.Cl`, the Inhibition in the assay with Plasmodium falciparum [1] was found to be 92%; with Plasmodium falciparum [2] it was 10%; in the assay with HepG2, 59%.
For `COc1ccc(CCn2c(=N)c(C(=O)NCc3cccnc3)cc3c(=O)n4ccccc4nc32)cc1`, the Inhibition in the assay with Plasmodium falciparum [1] is 98%; in the assay on Plasmodium falciparum [2] it was 5%; in the assay with HepG2, 16%.
Turning to `COc1cc2ccccc2c(OC)c1CCNCCCCNCCc1c(OC)cc2ccccc2c1OC.CS(=O)(=O)O`, the Inhibition in the assay on Plasmodium falciparum [1] is given as 99%; in the assay with Plasmodium falciparum [2], 30%; in the assay on HepG2, 100%.
The corresponding values for `CN(C)CC(=O)Nc1ccc(-c2ccc3ccnc(N)c3c2)cc1.O=C(O)C(F)(F)F` are 100%, 99% and 69%.
With `Cc1ccc(NC(=O)c2ccc(Cl)cc2)cc1-c1ccc(C(=O)Nc2ccncc2)cc1`, the Inhibition in the assay with Plasmodium falciparum [1] worked out at 98%; in the assay with Plasmodium falciparum [2] it was 5%; in the assay with HepG2, 36%.
Taken in the same sequence, the figures for `Cc1c(-c2ccc3c(c2)C(NCCCN2CCCCC2)CC3)cnc(N)c1C.Cl` (stereo not given) were 97%, 3% and 4%.
As to `CSc1ccc2nccc(Nc3ccc(Oc4ccccc4)cc3)c2c1.Cl`, the values for the Inhibition in the assay with Plasmodium falciparum [1], in the assay with Plasmodium falciparum [2] and in the assay on HepG2 were 94%, 68% and 30%, respectively.
As for `COc1ccc(Br)cc1/C=C/C(=O)Nc1ccc2c(c1)CCCN(C)C2`, the figures for the Inhibition in the assay with Plasmodium falciparum [1], in the assay with Plasmodium falciparum [2] and with HepG2 were 84%, 10% and 8%, respectively.
`O=S(=O)(c1ccccc1OC(F)(F)F)C1CC2CCC(C1)N2S(=O)(=O)c1cccc(C(F)(F)F)c1` (stereo not given): the Inhibition with Plasmodium falciparum [1] was 99%; in the assay on Plasmodium falciparum [2], 99%; in the assay on HepG2, 5%.
